Consider 11 compounds from PubChem BioAssay (NCI).

Some test systems named below: NCI-H23 lung; NCI-H226 lung; NCI-H322M lung; HOP-62 NSCLC; NCI-H460 lung; NCI-H522 lung; A549/ATCC NSCLC; 786-0 renal; COLO 205 colon; DU-145 prostate; K-562 leukemia; MALME-3M melanoma; MDA-MB-231 breast; RXF 393 renal; SF-268 CNS; SF-295 CNS; SF-539 CNS; UACC-257 melanoma; M14 melanoma.
What all share (assay): NCI-60 one-dose screen, 48 h (100 = growth as untreated, 0 = no growth, -100 = all killed)
Holding throughout (conditions): 10 µM unless noted

Molecules are shown by their SMILES. About 83,000 compounds went through this panel and 20% of them were active in at least one assay; those are over-represented in the sample as a whole.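 Note: values are percent growth. 100 is the growth of untreated cells, values between 100 and 0 indicate rising inhibition; between -100 and 0 indicates cell death.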 Values without a mark were called inactive. Calls of active or inactive are those of the source. How the source made its calls: active means growth percent below 10; inactive means the rest.

`CC(=O)NC1C(O[C@H]2C[C@H]3[C@@H]4CC=C5C[C@@H](O)CC[C@]5(C)[C@H]4CC[C@]3(C)[C@H]2[C@H](C)C(=O)CCC(C)C)OCC(O)C1O` (stereo not given in full): the growth in the experiment on NCI-H23 lung was 65.9%; in the experiment on NCI-H226 lung, 60.6%; in the experiment on NCI-H322M lung, 81.3%; in the experiment on HOP-62 NSCLC, 52%; in the experiment on NCI-H460 lung, 22.9%; in the experiment on NCI-H522 lung it was 66.7%. For the same compound, the growth with A549/ATCC NSCLC is 53.1%; in the experiment on 786-0 renal, 1.28% (active); with COLO 205 colon it was 30.1%; with DU-145 prostate it was 57.7%; with K-562 leukemia it was 0.56% (active); in the experiment on MALME-3M melanoma it was 34.7%. In addition, the growth is 59.9% in the experiment on MDA-MB-231 breast; -43.2% (active) in the experiment with RXF 393 renal; 31% in the experiment with SF-268 CNS; -53.2% (active) with SF-295 CNS; -26.2% (active) in the experiment on SF-539 CNS; -15.5% (active) in the experiment on UACC-257 melanoma. The growth in the experiment on M14 melanoma was -22.2% (active).
With `Oc1c(C(Nc2ccccc2Br)c2ccccc2)ccc2cccnc12` (stereo not given), the growth in the experiment on NCI-H23 lung is 22.2%; with NCI-H226 lung it was 35%; in the experiment on NCI-H322M lung, 24.5%; with HOP-62 NSCLC it was 19.6%; in the experiment with NCI-H460 lung it was 5.78% (active); in the experiment on NCI-H522 lung, -1.78% (active). The growth with A549/ATCC NSCLC was 22.6%; in the experiment with 786-0 renal, 6.91% (active); with COLO 205 colon, 32.4%; in the experiment on DU-145 prostate, 28.8%; in the experiment with K-562 leukemia, 11.4%; in the experiment on MALME-3M melanoma it was 28.1%. In addition, the growth in the experiment on MDA-MB-231 breast was 37.7%; with RXF 393 renal, 37.6%; with SF-268 CNS it was 18.5%; in the experiment on SF-295 CNS it was 13.6%; in the experiment on SF-539 CNS, 19.9%; with UACC-257 melanoma, 14.5%. Also, the growth in the experiment on M14 melanoma is -14.2% (active).
Consider `COc1ccc2c(c1)C1=NN(C(=O)CO)[C@H](c3ccc(OC(F)(F)F)cc3)[C@@H]1CC2`, for which the growth is 92.2% in the experiment with NCI-H23 lung; 84.5% in the experiment with NCI-H226 lung; 130% with NCI-H322M lung; 97.4% in the experiment with HOP-62 NSCLC; 103% with NCI-H460 lung; 82.6% in the experiment with NCI-H522 lung. The growth in the experiment on A549/ATCC NSCLC was 89.3%; in the experiment on 786-0 renal, 103%; in the experiment on COLO 205 colon, 110%; in the experiment on DU-145 prostate, 105%; with K-562 leukemia, 102%; with MALME-3M melanoma, 101%. Further, the growth was 94.7% in the experiment on MDA-MB-231 breast; -19.9% (active) in the experiment with RXF 393 renal; 94.8% in the experiment with SF-268 CNS; 90.4% with SF-295 CNS; 93.2% in the experiment on SF-539 CNS; 123% with UACC-257 melanoma. The growth in the experiment with M14 melanoma is 115%.
For `COc1cccc(C2C(C#N)=C(N)Oc3cc4c(cc32)OCO4)c1` (stereo not given), the growth in the experiment with NCI-H23 lung was 9.81% (active); in the experiment with NCI-H226 lung it was -7.07% (active); in the experiment with NCI-H322M lung, 37.6%; with HOP-62 NSCLC it was 22.7%; in the experiment on NCI-H460 lung, 7.64% (active); in the experiment with NCI-H522 lung it was 11.5%. Further, the growth in the experiment with A549/ATCC NSCLC was 21.4%; with 786-0 renal, 29.9%; in the experiment with COLO 205 colon it was -47.1% (active); with DU-145 prostate it was 1.58% (active); in the experiment on MALME-3M melanoma, 39.8%; in the experiment with MDA-MB-231 breast, 30.2%. The growth was 2.45% (active) in the experiment with RXF 393 renal; 29.9% in the experiment with SF-268 CNS; 7.47% (active) in the experiment with SF-295 CNS; 4.53% (active) in the experiment with SF-539 CNS; 57.4% in the experiment on UACC-257 melanoma.
Take `Cc1ccc(C(=O)CC(=O)C(F)(F)C(F)(F)C(F)(F)F)s1`: the growth with NCI-H23 lung was 105%; in the experiment on NCI-H226 lung it was 103%; in the experiment on NCI-H322M lung it was 105%; in the experiment on HOP-62 NSCLC it was 96.9%; in the experiment with NCI-H460 lung it was 111%; in the experiment on NCI-H522 lung, 121%. Besides, the growth in the experiment with A549/ATCC NSCLC was 104%; in the experiment with 786-0 renal, 97.2%; in the experiment on COLO 205 colon, 119%; in the experiment with DU-145 prostate it was 104%; in the experiment with MALME-3M melanoma, 98.7%; with MDA-MB-231 breast it was 92.1%. The growth in the experiment with RXF 393 renal is 111%; in the experiment on SF-268 CNS, 101%; with SF-295 CNS, 103%; in the experiment with SF-539 CNS, 98.7%; in the experiment with UACC-257 melanoma, 105%.
For `CC(NC(=O)c1ccccc1)C(=O)Nc1ccccc1` (stereo not given), the growth with NCI-H23 lung was 105%; with NCI-H226 lung, 104%; in the experiment on NCI-H322M lung, 127%; in the experiment with HOP-62 NSCLC it was 103%; with NCI-H460 lung, 118%; in the experiment on NCI-H522 lung, 99.6%. The growth with A549/ATCC NSCLC is 96.3%; in the experiment on 786-0 renal, 105%; with COLO 205 colon, 106%; in the experiment on DU-145 prostate it was 118%; in the experiment with K-562 leukemia, 91.4%; with MALME-3M melanoma, 145%. Further, the growth in the experiment with MDA-MB-231 breast is 115%; in the experiment with RXF 393 renal it was 118%; in the experiment with SF-268 CNS, 108%; with SF-295 CNS, 125%; in the experiment with SF-539 CNS it was 97.2%; with UACC-257 melanoma, 103%. Further, the growth with M14 melanoma is 103%.
`C=C1C[C@@]2(C)C(CC[C@]3(C)C2CC=C2C4CC(C)(C)C[C@@H](OC(=O)/C(C)=C\C)[C@]4(C(=O)O)CC[C@]23C)C(C)(C)C1=O` (stereo not given in full): the growth was -45.6% (active) with NCI-H23 lung; -72.8% (active) in the experiment with NCI-H226 lung; 46.7% in the experiment with NCI-H322M lung; 25.9% with HOP-62 NSCLC; -37.2% (active) in the experiment with NCI-H460 lung; -6.98% (active) in the experiment with NCI-H522 lung. Moreover, the growth in the experiment with A549/ATCC NSCLC is -2.25% (active); with 786-0 renal, -77.9% (active); in the experiment on COLO 205 colon it was -11.2% (active); with DU-145 prostate, 10.3%; in the experiment with K-562 leukemia, 1.39% (active); with MALME-3M melanoma it was 36.5%. Further, the growth was 22.7% in the experiment on MDA-MB-231 breast; -75.6% (active) in the experiment on RXF 393 renal; 50.4% in the experiment on SF-268 CNS; 59.8% with SF-295 CNS; -19.8% (active) with SF-539 CNS; 17.1% in the experiment with UACC-257 melanoma. Also, the growth in the experiment on M14 melanoma was -14.2% (active).
As to `O=C(c1ccccc1)C1OC1C(=O)c1ccccc1` (stereo not given), the growth was 3.63% (active) in the experiment on NCI-H23 lung; 61.1% with NCI-H226 lung; 75.4% with NCI-H322M lung; 21% with HOP-62 NSCLC; 64.1% with NCI-H460 lung; 8.93% (active) in the experiment with NCI-H522 lung. For the same compound, the growth was 70.4% with A549/ATCC NSCLC; 15.1% with 786-0 renal; 27.6% in the experiment on COLO 205 colon; 1.5% (active) in the experiment on DU-145 prostate; 9.28% (active) in the experiment with K-562 leukemia; 30.5% in the experiment on MALME-3M melanoma. The growth with MDA-MB-231 breast is 25.9%; in the experiment on RXF 393 renal, 2.72% (active); with SF-268 CNS, 39.5%; with SF-295 CNS, 72.8%; in the experiment on SF-539 CNS, 24.5%; in the experiment on UACC-257 melanoma, 40.2%. Further, the growth in the experiment with M14 melanoma was 17.3%.
Turning to `c1cn2cc(-c3ccc4ncn(C5CCCCC5)c4c3)nc(-c3ccc4c(c3)ncn4C3CCCCC3)c2n1`, the growth with NCI-H23 lung was -41.5% (active); with NCI-H226 lung, -56.4% (active); in the experiment with NCI-H322M lung, 1.23% (active); in the experiment with HOP-62 NSCLC it was -55.4% (active); in the experiment with NCI-H460 lung, -48.5% (active); with NCI-H522 lung it was -52.6% (active). The growth with A549/ATCC NSCLC was -44.9% (active); with 786-0 renal, -47.1% (active); in the experiment on COLO 205 colon, -64.4% (active); with DU-145 prostate, -59.1% (active); in the experiment with K-562 leukemia it was -4.74% (active); with MALME-3M melanoma, -14.3% (active). For the same compound, the growth in the experiment on MDA-MB-231 breast is -68.7% (active); with RXF 393 renal it was -89.1% (active); in the experiment with SF-268 CNS it was -67% (active); in the experiment on SF-295 CNS, -86.5% (active); with SF-539 CNS it was -82.1% (active); with UACC-257 melanoma, -71.5% (active). Further, the growth in the experiment on M14 melanoma was -50.8% (active).
Turning to `Cc1ccc(Nc2cccc3ccccc23)cc1`, the growth was 83.6% with NCI-H23 lung; 90.1% in the experiment on NCI-H226 lung; 82.8% in the experiment on NCI-H322M lung; 91.9% with HOP-62 NSCLC; 103% in the experiment on NCI-H460 lung; 68.4% with NCI-H522 lung. The growth in the experiment on A549/ATCC NSCLC is 90.5%; in the experiment with 786-0 renal, 88.9%; with COLO 205 colon, 101%; in the experiment on DU-145 prostate, 109%; in the experiment with K-562 leukemia it was 63%; in the experiment on MALME-3M melanoma it was 94.2%. Moreover, the growth in the experiment on MDA-MB-231 breast was 88.5%; in the experiment with RXF 393 renal it was 91.2%; in the experiment with SF-268 CNS it was 92.4%; with SF-295 CNS, 112%; with SF-539 CNS, 99.8%; in the experiment with UACC-257 melanoma it was 86.4%. Moreover, the growth in the experiment with M14 melanoma is 89.6%.
Take `COc1ccc(CNc2c3ccccc3nc3ccccc23)cc1F`: the growth was 27% in the experiment on NCI-H23 lung; 43% in the experiment with NCI-H226 lung; 31.6% with NCI-H322M lung; 44.5% with HOP-62 NSCLC; 6.34% (active) with NCI-H460 lung; 36.2% in the experiment on NCI-H522 lung. Moreover, the growth is 22.8% with A549/ATCC NSCLC; 26% in the experiment with 786-0 renal; 8.7% (active) in the experiment with COLO 205 colon; 27.2% in the experiment with DU-145 prostate; 4.81% (active) in the experiment on K-562 leukemia; 23.6% with MALME-3M melanoma. The growth in the experiment with MDA-MB-231 breast was 29.2%; in the experiment on RXF 393 renal it was 11.1%; with SF-268 CNS it was 49.1%; in the experiment on SF-295 CNS, 20.1%; in the experiment with SF-539 CNS it was 18.2%; with UACC-257 melanoma, 37.8%. For the same compound, the growth in the experiment on M14 melanoma was 19.9%.
